Measurements as given in PubChem BioAssay (Tox21).
Values without a mark were called inactive. A call without a number means that no potency is given here. Active and inactive are the calls of the source. Calls come from the whole dose curve.

Target: Muscarinic acetylcholine receptor M1 (Homo sapiens) (UniProt P11229)
Test: Cholinergic receptor muscarinic 1 (CHRM1) small molecule agonists, cell-based qHTS assay (AID 1963589); note: nearly all actives have a fitted effect of over 35% in size
Conditions: CHRM1-CHO cells, agonist mode, calcium flux fluorescence; series mostly up to 76.8 µM
Text: National Center for Advancing Translational Sciences [NCATS]
Division of Preclinical Innovation [DPI]
U.S. Environmental Protection Agency [EPA]
National Institutes of Environmental Health Sciences [NIEHS]
National Toxicology Program [NTP]
U.S. Food and Drug Administration [FDA]
The CHRM1 is a muscarinic receptor. This receptor plays a crucial role in learning and memory processes and has long been identified as a promising therapeutic target for the improvement of cognitive decline in Alzheimer's disease (AD). The CHRM1-CHO cell line stably expressing human muscarinic acetylcholine receptor M1 (CHRM1) can be used for screening agonists and antagonists of interactions between CHRM1 and its ligands. The CHRM1-CHO Calcium Flux Assay is a homogeneous fluorescence-based assay for detecting the intracellular calcium level using FDSS kinetic plate reader system.
CHRM1-CHO cells were dispensed at 1000 cells/3uL/well in 1536-well black-clear bottom plates using a Multidrop Dispenser. After the assay plates were incubated at a 37 C/5% CO2 incubator for 18 h, 3 uL of Dye Loading Buffer was transferred to the assay plate by a Flying Reagent Dispenser. The assay plates were incubated at 37 C for 1h. For agonist mode, 23 nL of compounds dissolved in DMSO, positive controls or DMSO only was transferred to the assay plate by a pin tool. […] Each test compound was measured at 15 concentrations in three independent runs.

Chain of Muscarinic acetylcholine receptor M1 (Homo sapiens) (P11229 whole entry, looked up): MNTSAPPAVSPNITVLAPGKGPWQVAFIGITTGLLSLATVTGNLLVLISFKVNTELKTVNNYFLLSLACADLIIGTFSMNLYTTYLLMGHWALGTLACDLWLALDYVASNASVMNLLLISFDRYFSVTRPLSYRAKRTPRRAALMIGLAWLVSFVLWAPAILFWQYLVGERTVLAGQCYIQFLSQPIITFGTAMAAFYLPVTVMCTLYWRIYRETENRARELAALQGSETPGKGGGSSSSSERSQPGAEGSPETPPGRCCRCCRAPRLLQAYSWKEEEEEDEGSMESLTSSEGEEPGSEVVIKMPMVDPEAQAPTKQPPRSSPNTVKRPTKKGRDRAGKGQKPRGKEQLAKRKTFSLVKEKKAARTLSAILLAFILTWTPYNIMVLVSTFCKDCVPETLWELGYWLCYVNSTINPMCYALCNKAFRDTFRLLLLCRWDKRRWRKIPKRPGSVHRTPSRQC

Row | SMILES | Potency | activation
1 | CC(=O)N[C@@H](Cc1ccc(O)cc1)C(=O)O | inactive | 
2 | Cc1ccc(C(C)NC(=O)[C@@H](NC(=O)OC(C)C)C(C)C)cc1 (stereo not given in full) | inactive | 
3 | NC1CCCCC1N (stereo not given) | inactive | 
4 | COCc1ccc(COC)cc1 | inactive | 
5 | C=CC(C)(CCC=C(C)C)OC=O (stereo not given) | inactive | 
6 | CN1N=C(C(N)=O)CCC1=O | inactive | 
7 | Oc1cc(O)c2c(c1)O[C@H](c1ccc(O)c(O)c1)[C@H](O)C2 | inactive | 
8 | O=C1Cc2cc(Cl)ccc2N1 | inactive | 
9 | NCCC(O)(P(=O)(O)O)P(=O)(O)O | inactive | 
10 | CC1=C(O)C(=O)OC1C (stereo not given) | inactive | 
11 | CC(=O)Nc1ccc(N=Nc2cc(C)ccc2O)cc1 | inactive | 
12 | CCCCCCCOC(=O)c1ccccc1C(=O)OCCCCCCC | inactive | 
13 | COC(=O)OC | inactive | 
14 | CCCCCCCCOCCC#N | inactive | 
15 | CCN(CC)CC(=O)Oc1ccc(NC(C)=O)cc1 | inactive | 
16 | Cc1ccccc1C(=O)N1CC/C(=N\OS(=O)(=O)O)c2ccc(Cl)cc21 | inactive | 
17 | C=CC(=O)OCCOC1C2CCC1C1CC=CC12 (stereo not given) |  | 0.0965% [at 15.8 µM]
18 | CC(C)N=C(N)/N=C(\N)Nc1ccc(Cl)cc1 | inactive | 
19 | COCC(C)OC(C)=O (stereo not given) | inactive | 
20 | COC(c1ccccc1)(c1ccccc1)[C@H](Oc1nc(C)cc(C)n1)C(=O)O | inactive | 

Row | SMILES | Potency | activation
21 | Cc1ccc(S(=O)(=O)NC2CCCCC2)cc1 | inactive | 
22 | COC(=O)/C=C/c1ccccc1 | inactive | 
23 | F[Si-2](F)(F)(F)(F)F | inactive | 
24 | O=CC1CC1 | inactive | 
25 | COC(=O)c1cc(S(N)(=O)=O)ccc1OC | inactive | 
26 | C=CCOCC(CC)(CO)COCC=C | inactive | 
27 | CCCCC1CCC(O)CC1 (stereo not given) | inactive | 
28 | c1ccc(CCc2ccccc2)cc1 | inactive | 
29 | CC(C#N)(CCC(=O)O)N=NC(C)(C#N)CCC(=O)O (stereo not given) | inactive | 
30 | CCCCCCCCCCCCC(=O)O | inactive | 
31 | CC(C)=O | inactive | 
32 | CC12CCC(C(=O)C1=O)C2(C)C (stereo not given) | inactive | 
33 | O=C(CCN1CCN(CCO)CC1)N1c2ccccc2Sc2ccc(C(F)(F)F)cc21 | inactive | 
34 | CCCCOC(=O)C(=O)OCCCC | inactive | 
35 | CC(C)c1cccc(C(C)C)c1N | inactive | 
36 | N#CC1(c2ccc(F)cc2)CCC(=O)CC1 | inactive | 
37 | O=Nc1ccc(NO)cc1 | inactive | 
38 | CO[Si](CCCNCCC[Si](OC)(OC)OC)(OC)OC | inactive | 
39 | Clc1ccc2c(Cl)ccnc2c1 | inactive | 
40 | COC(CC(C)CCCC(C)(C)O)OC (stereo not given) | inactive | 
